The target in assay [1] is Acetylcholinesterase (Homo sapiens) (UniProt P22303). The assay is described as follows: Acetylcholinesterase (AChE) small molecule antagonists: enzyme-based qHTS assay (AID 1347397; calls by dose curve; further: nearly all actives have a fitted effect of over 55% in size). Particulars: Potency: AChE enzyme activity inhibition. In outline: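 Human recombinant acetylcholinesterase; substrate acetylthiocholine; thiocholine quantified with DTNB (colorimetric). Compound preincubation 30 min RT; reaction 10 min RT.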
On the technique in general: Quantitative high-throughput screening tests each substance at several concentrations.

The target is the same in assay [2]. The assay is described as follows: Acetylcholinesterase (AChE) small molecule antagonists: fluorescence cell-based qHTS assay (AID 1347398; calls by dose curve; further: nearly all actives have a fitted effect of over 50% in size). As to conditions: Potency: AChE activity. In outline:
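Thiocholine generated from acetylthiocholine by SH-SY5Y cell AChE is detected with Thiolite Green (Ex/Em 490/520 nm) after 40 min at room temperature, following 30 min compound pretreatment at 37 C.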

For assay [3] the target is unchanged. The assay is described as follows: Acetylcholinesterase (AChE) small molecule antagonists: enzyme-based qHTS assay with human liver microsomes (AID 1347399; calls by dose curve; further: nearly all actives have a fitted effect of over 60% in size). Particulars: Potency: qHTS inhibition. The procedure, abridged:
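Recombinant human AChE (50 mU/mL in the enzyme mix) and human liver microsomes (0.25 mg/mL final) were preincubated with compound and NADPH (0.25 mg/mL final) for 30 min at 37 C. Acetylthiocholine/DTNB was then added; thiocholine was read colorimetrically after 10 min at room temperature.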

Assay [4] deals with Cytochrome P450 2D6 (Homo sapiens) (UniProt P10635). The assay is described as follows: Cytochrome P450 Family 2 Subfamily D Member 6 (CYP2D6) small molecule antagonists: luciferase reporter qHTS assay (AID 1671196). Further: nearly all actives have a fitted effect of over 50% in size. Further: potency means the concentration at half of the fitted maximal effect. On activity change, negative = inhibition: series mostly up to about 120 µM. The procedure, abridged:
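Read-out is luminescence from luciferin formed by CYP2D6 turnover of a proluciferin substrate, recorded as relative luminescence units. Reactions ran 1 h at room temperature after NADPH regeneration solution was added.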
Background: In a reporter assay the amount or activity of a reporter protein is the signal.

Assay [5] addresses Cytochrome P450 2C19 (Homo sapiens) (UniProt P33261). The assay is described as follows: Cytochrome P450 Family 2 Subfamily C Member 19 (CYP2C19) small molecule antagonists: luciferase reporter qHTS assay (AID 1671197). Further: nearly all actives have a fitted effect of over 65% in size. Further: potency means the concentration at half of the fitted maximal effect. On activity change, negative = inhibition: series mostly up to about 120 µM. The procedure, abridged:
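Light output is proportional to CYP2C19 activity: proluciferin substrate is converted to luciferin, then detected by a luciferin detection reagent that also stops the 1 h, 37C NADPH-driven reaction. Ketoconazole serves as positive control.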

Assay [6] concerns the target Cytochrome P450 2C9 (Homo sapiens) (UniProt P11712). The assay is described as follows: Cytochrome P450 Family 2 Subfamily C Member 9 (CYP2C9) small molecule antagonists: luciferase reporter qHTS assay (AID 1671198). Further: nearly all actives have a fitted effect of over 50% in size. Further: potency means the concentration at half of the fitted maximal effect. On activity change, negative = inhibition: series mostly up to about 120 µM. In outline: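 CYP2C9 activity was measured with a P450-Glo proluciferin substrate. Enzyme–substrate mix was held with compound for 10 min at room temperature, then NADPH regeneration solution was added for 1 h at 37C. Luciferin product was read as luminescence.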

Assay [7] addresses Voltage-gated inwardly rectifying potassium channel KCNH2 (Homo sapiens) (UniProt Q12809). The assay is described as follows: Human Ether-a-go-go-Related Gene (hERG) channel small molecule antagonists: fluorescence cell-based qHTS assay (AID 1671200). Further: nearly all actives have a fitted effect of over 50% in size. Further: potency means the concentration at half of the fitted maximal effect.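 On activity change, negative = inhibition: hERG-expressing U2OS cells given a thallium stimulus after FluxOR II dye loading; series mostly up to about 77 µM.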 In outline:
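Channel function was assessed by thallium flux. Cells seeded the previous day and kept at 37 C took up FluxOR II dye over 1 h in the dark at room temperature, then sat another 10 min before stimulation.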

For assay [8], the target named is Cytochrome P450 3A4 (Homo sapiens) (UniProt P08684). The assay is described as follows: Cytochrome P450 Family 3 Subfamily A Member 4 (CYP3A4) small molecule antagonists: luciferase reporter qHTS assay (AID 1671201). Further: nearly all actives have a fitted effect of over 50% in size. Further: potency means the concentration at half of the fitted maximal effect. On activity change, negative = inhibition: series mostly up to about 120 µM. The procedure, abridged: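 Compounds in DMSO were pin-transferred onto CYP3A4 enzyme-substrate mix and held 10 min at room temperature. NADPH regenerating solution started the reaction for 1 h; luciferin detection reagent stopped it, and luminescence was read after 20 min.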

The target in assay [9] is Cytochrome P450 1A2 (Homo sapiens) (UniProt P05177). The assay is described as follows: Cytochrome P450 Family 1 Subfamily A Member 2 (CYP1A2) small molecule antagonists: luciferase reporter qHTS assay (AID 1671199). Further: nearly all actives have a fitted effect of over 50% in size. Further: potency means the concentration at half of the fitted maximal effect. On activity change, negative = inhibition: series mostly up to about 120 µM. In outline:
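P450-Glo CYP1A2, 1536-well qHTS: enzyme/proluciferin substrate + cpd (DMSO), 10 min RT; NADPH regen, 1 h RT; detection reagent, 20 min; luminescence, RLU.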

Unmarked numbers belong to inactive results. Records with an inconclusive call do not appear. Active and inactive are the calls of the source. Unless noted, the call rests on the fitted dose curve; in most records, active means well fitted curve in the direction sought with a large enough effect in the repeat runs; inconclusive means weak or mixed curves; inactive means no such curve, though single readings can be large; an effect the other way counts as inactive or inconclusive.
On the % scale 0 is the no-effect control and ±100 the full control effect.

Sequence of Acetylcholinesterase (Homo sapiens) (P22303 whole entry, looked up): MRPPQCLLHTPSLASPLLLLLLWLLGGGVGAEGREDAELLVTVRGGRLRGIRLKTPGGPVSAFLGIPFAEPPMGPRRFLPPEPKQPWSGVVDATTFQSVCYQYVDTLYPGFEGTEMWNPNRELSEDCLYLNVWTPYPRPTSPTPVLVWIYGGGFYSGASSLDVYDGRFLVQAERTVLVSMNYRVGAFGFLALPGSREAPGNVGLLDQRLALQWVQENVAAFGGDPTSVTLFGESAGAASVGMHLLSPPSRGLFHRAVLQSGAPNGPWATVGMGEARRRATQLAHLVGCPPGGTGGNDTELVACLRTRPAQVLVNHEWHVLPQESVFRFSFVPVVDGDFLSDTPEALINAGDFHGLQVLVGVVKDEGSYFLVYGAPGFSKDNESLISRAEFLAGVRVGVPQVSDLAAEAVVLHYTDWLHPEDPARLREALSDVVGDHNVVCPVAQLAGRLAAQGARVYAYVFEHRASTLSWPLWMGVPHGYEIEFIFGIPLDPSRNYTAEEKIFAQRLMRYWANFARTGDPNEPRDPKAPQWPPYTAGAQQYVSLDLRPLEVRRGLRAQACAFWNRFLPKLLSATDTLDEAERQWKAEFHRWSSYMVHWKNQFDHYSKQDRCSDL
Sequence of Cytochrome P450 1A2 (Homo sapiens) (P05177 whole entry, looked up): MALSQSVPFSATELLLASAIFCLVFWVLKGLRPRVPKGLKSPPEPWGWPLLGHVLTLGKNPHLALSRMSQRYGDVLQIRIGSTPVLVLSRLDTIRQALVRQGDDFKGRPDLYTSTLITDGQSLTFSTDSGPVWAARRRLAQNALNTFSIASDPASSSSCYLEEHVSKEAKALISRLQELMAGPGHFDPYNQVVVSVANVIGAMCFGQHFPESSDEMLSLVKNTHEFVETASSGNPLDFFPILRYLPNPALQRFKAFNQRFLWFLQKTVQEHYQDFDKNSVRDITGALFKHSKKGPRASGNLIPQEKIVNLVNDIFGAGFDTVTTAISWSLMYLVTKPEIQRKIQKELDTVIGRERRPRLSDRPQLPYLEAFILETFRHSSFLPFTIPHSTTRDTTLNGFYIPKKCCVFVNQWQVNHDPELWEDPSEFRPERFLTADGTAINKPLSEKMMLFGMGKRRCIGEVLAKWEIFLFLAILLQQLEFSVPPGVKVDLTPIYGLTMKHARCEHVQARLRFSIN
Sequence of Voltage-gated inwardly rectifying potassium channel KCNH2 (Homo sapiens) (Q12809 whole entry, looked up): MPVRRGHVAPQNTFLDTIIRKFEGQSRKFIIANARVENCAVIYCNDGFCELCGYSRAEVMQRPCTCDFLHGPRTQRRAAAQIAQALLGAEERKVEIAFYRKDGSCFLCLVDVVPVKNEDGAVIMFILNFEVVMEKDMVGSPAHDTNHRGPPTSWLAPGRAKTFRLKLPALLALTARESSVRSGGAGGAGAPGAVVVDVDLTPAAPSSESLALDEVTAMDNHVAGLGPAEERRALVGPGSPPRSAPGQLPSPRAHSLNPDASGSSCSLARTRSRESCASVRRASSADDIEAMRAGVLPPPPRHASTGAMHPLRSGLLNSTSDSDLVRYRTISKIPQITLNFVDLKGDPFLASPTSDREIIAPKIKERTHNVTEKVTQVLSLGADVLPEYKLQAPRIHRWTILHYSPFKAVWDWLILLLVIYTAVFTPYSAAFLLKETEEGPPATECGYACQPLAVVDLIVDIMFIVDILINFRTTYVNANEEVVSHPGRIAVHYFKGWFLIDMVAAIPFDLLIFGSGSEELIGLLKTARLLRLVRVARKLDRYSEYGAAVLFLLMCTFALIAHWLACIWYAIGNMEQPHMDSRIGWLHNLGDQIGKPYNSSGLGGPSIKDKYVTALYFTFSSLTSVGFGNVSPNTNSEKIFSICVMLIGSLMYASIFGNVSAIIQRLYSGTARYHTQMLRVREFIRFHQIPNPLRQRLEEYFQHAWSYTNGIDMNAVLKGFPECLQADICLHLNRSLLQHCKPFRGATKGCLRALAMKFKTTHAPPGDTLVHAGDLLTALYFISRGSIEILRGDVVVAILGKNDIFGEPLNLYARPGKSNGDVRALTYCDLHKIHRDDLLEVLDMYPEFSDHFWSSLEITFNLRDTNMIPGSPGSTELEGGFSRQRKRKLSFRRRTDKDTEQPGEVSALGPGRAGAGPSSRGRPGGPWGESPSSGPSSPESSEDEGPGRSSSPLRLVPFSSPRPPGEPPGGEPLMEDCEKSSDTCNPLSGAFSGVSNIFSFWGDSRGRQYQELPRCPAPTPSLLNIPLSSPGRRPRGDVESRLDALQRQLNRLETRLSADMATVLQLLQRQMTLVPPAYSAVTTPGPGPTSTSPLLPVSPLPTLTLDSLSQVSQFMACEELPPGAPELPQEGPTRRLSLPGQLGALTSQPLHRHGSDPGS
Sequence of Cytochrome P450 2C9 (Homo sapiens) (P11712 whole entry, looked up): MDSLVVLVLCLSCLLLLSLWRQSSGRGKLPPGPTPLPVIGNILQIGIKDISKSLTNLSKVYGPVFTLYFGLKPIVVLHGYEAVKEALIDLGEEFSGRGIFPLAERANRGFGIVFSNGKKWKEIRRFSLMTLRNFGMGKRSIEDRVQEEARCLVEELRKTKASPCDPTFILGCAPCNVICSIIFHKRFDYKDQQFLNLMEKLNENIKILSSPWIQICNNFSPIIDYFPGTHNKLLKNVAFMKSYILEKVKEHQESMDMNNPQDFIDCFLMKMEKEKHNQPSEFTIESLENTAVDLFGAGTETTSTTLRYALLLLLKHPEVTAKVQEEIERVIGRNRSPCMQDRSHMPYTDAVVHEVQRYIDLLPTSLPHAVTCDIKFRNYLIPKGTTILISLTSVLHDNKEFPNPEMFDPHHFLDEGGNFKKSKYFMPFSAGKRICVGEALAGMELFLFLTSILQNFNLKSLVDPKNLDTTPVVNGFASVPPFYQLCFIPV
Sequence of Cytochrome P450 3A4 (Homo sapiens) (P08684 whole entry, looked up): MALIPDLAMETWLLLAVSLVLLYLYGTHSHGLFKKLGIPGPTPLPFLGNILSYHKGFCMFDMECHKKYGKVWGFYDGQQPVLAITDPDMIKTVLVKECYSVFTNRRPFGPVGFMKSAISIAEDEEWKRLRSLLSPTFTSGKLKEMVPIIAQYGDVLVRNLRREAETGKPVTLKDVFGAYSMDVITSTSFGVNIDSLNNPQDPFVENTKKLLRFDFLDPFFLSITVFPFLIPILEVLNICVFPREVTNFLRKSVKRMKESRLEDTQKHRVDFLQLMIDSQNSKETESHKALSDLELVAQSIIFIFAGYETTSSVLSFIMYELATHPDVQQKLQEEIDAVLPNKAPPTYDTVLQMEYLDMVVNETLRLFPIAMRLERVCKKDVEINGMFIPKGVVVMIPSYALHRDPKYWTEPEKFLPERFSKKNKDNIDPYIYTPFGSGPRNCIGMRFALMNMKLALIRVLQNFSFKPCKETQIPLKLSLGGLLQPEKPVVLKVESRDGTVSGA
Sequence of Cytochrome P450 2D6 (Homo sapiens) (P10635 whole entry, looked up): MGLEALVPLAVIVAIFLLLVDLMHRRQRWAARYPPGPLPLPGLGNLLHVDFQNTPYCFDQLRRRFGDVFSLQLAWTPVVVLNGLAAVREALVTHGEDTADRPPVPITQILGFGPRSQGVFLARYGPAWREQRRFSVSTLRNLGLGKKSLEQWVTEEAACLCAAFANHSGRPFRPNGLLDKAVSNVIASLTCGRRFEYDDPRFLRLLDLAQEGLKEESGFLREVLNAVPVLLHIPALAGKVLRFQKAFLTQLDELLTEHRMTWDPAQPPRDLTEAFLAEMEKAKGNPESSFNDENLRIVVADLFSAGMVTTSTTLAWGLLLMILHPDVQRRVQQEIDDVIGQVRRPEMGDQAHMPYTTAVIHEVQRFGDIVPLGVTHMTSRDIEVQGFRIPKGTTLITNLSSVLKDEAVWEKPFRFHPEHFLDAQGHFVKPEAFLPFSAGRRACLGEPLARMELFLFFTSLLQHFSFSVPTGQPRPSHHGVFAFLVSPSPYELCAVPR
Sequence of Cytochrome P450 2C19 (Homo sapiens) (P33261 whole entry, looked up): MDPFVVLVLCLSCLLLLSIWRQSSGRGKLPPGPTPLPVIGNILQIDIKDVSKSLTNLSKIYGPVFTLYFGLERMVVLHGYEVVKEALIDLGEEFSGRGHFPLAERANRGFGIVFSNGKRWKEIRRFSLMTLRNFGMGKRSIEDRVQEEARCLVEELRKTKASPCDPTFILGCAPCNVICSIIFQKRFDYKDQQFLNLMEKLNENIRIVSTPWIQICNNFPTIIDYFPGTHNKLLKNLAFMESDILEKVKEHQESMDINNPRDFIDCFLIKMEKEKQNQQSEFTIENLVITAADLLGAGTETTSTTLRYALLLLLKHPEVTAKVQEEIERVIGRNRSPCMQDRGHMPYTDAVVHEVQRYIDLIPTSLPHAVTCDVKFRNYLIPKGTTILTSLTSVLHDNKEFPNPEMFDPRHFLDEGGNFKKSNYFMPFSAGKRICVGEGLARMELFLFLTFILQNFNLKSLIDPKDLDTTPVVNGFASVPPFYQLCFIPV

With `CC(C1CC1)C(O)(Cn1cncn1)c1ccc(Cl)cc1` (stereo unspecified), the Potency result in assay [1], in assay [2], in assay [3] and in [7] was “inactive” each time. The Potency was 35.4 µM (active) in [4], 0.354 µM (active) in assay [5], 0.126 µM (active) in assay [6] and 0.888 µM (active) in assay [8].

On to `O=[N+]([O-])c1cccc(O)c1`, for which the Potency result in assay [1], in [2], in [3], in assay [4], in [5] and in assay [6] was “inactive” each time. Besides, the Potency entry in assay [7] and in [8] was “inactive” throughout.

Take `O=C(O)C(Br)CBr` (stereo unspecified): the Potency result in [1], in [2], in [3], in assay [5], in assay [7] and in assay [8] was “inactive” throughout. Further, the values for the Potency in assay [4] and in assay [9] were 36.2 µM (active) and 64.4 µM (active), respectively.

On to `CCC(=O)C(CCN(C)C)(c1ccccc1)c1ccccc1`, for which the Potency result in [1], in assay [2], in assay [3] and in assay [9] was “inactive” in each case. Besides, the Potency in [4] is 5.49 µM (active); in [5], 11 µM (active).

In the case of `CC1(C(=O)Nc2ccc(O)c(Cl)c2Cl)CCCCC1`, the Potency entry in assay [1], in assay [2], in assay [3] and in assay [7] was “inactive” in each case. For the same molecule, the figures for the Potency in assay [4], in assay [5] and in assay [6] were 71 µM (active), 11.2 µM (active) and 35.6 µM (active), respectively.

For `N#CCBr`, the Potency result in assay [1], in [2], in assay [3], in [4], in [5] and in [9] was “inactive” each time. The Potency result in [7] and in [8] was “inactive” in each case.

As for `CCC(C)(C)c1cc(-n2nc3ccccc3n2)c(O)c(C(C)(C)CC)c1`, the Potency result in assay [1], in [2] and in assay [3] was “inactive” in each case. The Potency was 25.6 µM (active) in assay [4], 20.3 µM (active) in [5] and 36.1 µM (active) in assay [9].

In the case of `O=C(CCN1CC1)OCC(CO)(COC(=O)CCN1CC1)COC(=O)CCN1CC1`, the Potency entry in assay [1], in assay [2], in [3], in assay [4], in assay [5] and in assay [6] was “inactive” each time. For the same molecule, the Potency result in assay [7] and in assay [8] was “inactive” each time.

On to `COC(=O)C(C)Oc1ccc(Oc2ccc(Cl)cc2Cl)cc1` (stereo unspecified), for which the Potency result in assay [1], in [2], in assay [3], in assay [4] and in [8] was “inactive” each time. The Potency in assay [5] is 5.64 µM (active); in assay [6], 31.7 µM (active); in [7] it was 38.9 µM (active).

As to `CC1CCC(=O)O1` (stereo unspecified), the Potency entry in assay [1], in assay [2], in assay [3], in assay [4], in assay [5] and in [6] was “inactive” throughout. Besides, the Potency result in assay [7] and in assay [8] was “inactive” each time.

For the molecule `O=C1OC(c2ccc(O)c(S(=O)(=O)O)c2)(c2ccc(O)c(S(=O)(=O)O)c2)c2c(Br)c(Br)c(Br)c(Br)c21`, the Potency result in assay [1], in assay [2], in [3], in assay [4], in [5] and in assay [9] was “inactive” each time. Besides, in [8], the Potency result was “inactive”.

`[Cl][Sn]([Cl])([Cl])[Cl]`: the Potency entry in assay [1], in assay [2], in assay [3], in assay [4] and in [8] was “inactive” in each case. In addition, the Potency in assay [5] is 81.5 µM (active); in assay [9] it was 32.4 µM (active).

`Cc1ncc(CNC(=O)N(CCCl)N=O)c(N)n1`: the Potency entry in assay [1], in [2], in assay [3], in assay [4], in [7] and in assay [8] was “inactive” in each case.

Consider `CCCCP(CCCC)CCCC`, for which the Potency entry in [1], in assay [2], in [3], in assay [7] and in assay [8] was “inactive” throughout. For the same molecule, the Potency in [4] was 35.6 µM (active); in assay [5], 31.7 µM (active).

`CC(Oc1ccc(Oc2ncc(C(F)(F)F)cc2Cl)cc1)C(=O)O` (stereo unspecified): the Potency result in assay [1], in assay [2], in assay [3], in assay [7] and in assay [8] was “inactive” throughout. Also, the Potency in assay [4] was 71 µM (active); in assay [6], 35.6 µM (active); in [9], 39.9 µM (active).

Take `COC(=O)COc1ccc(Cl)cc1Cl`: the Potency result in assay [1], in assay [2], in assay [3], in assay [4], in assay [6] and in assay [7] was “inactive” in each case. Besides, the Potency entry in assay [8] was “inactive”. In addition, in assay [9], the Potency was 12.6 µM (active).

`NC(=S)C(N)=S`: the Potency entry in assay [1], in assay [2], in assay [3] and in assay [7] was “inactive” each time. The Potency is 71 µM (active) in assay [4] and 79.6 µM (active) in assay [6].

As for `Cc1cc(C)c(C(=O)P(=O)(C(=O)c2c(C)cc(C)cc2C)c2ccccc2)c(C)c1`, the Potency entry in [1], in [2], in assay [3] and in assay [7] was “inactive” each time. The Potency was 35.6 µM (active) in assay [5], 35.6 µM (active) in [6], 71 µM (active) in assay [9] and 25.2 µM (active) in [8].

Take `CCC1(c2ccccc2)C(=O)N=C(O)NC1=O` (stereo unspecified): the Potency result in [1], in [2], in assay [3], in assay [4], in [9] and in assay [7] was “inactive” throughout. Further, the Potency entry in assay [8] is “inactive”. For the same molecule, in [6], the Potency was 61.6 µM (active).

`N#CC(Cl)(Cl)Cl`: the Potency result in assay [1], in assay [2], in assay [3], in [6], in [9] and in assay [7] was “inactive” each time. For the same molecule, the Potency entry in assay [8] was “inactive”. The Potency in assay [4] was 69.2 µM (active).

Turning to `O=C1c2ccccc2C(=O)c2ccccc21`, the activity change, negative = inhibition was -0.378% [at 23.6 µM] in assay [1]; 3.86% [at 23.8 µM] in [2]; -1.34% [at 23.6 µM] in assay [3]; 10.7% [at 23.6 µM] in assay [5]; 2.12% [at 23.6 µM] in [6]; 3.3% [at 15.8 µM] in assay [7]. In addition, the activity change, negative = inhibition in assay [8] was 15.9% [at 23.6 µM]. Also, the Potency in assay [9] was 0.177 µM (active).

The values are drawn from PubChem BioAssay (Tox21).
